# Compounds without any hit were thinned out: in the full panel of roughly 83,000, 20% have a hit.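 Values shown are percent growth following 48 h exposure of cells in 96-well plates to a single concentration of compound; below 10 was considered active.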 Unmarked numbers belong to inactive results. Activity calls are given as the source filed them.
# Tests used:
# Assay in all cases: NCI-60 one-dose screen, 48 h (100 = growth as untreated, 0 = no growth, -100 = all killed)
# SR leukemia = conditions: 10 µM unless noted
# RPMI-8226 leukemia = conditions: 10 µM unless noted
# OVCAR-8 ovarian = conditions: 10 µM unless noted
# OVCAR-5 ovarian = conditions: 10 µM unless noted
# SK-OV-3 ovarian = conditions: 10 µM unless noted
# IGROV1 ovarian = conditions: 10 µM unless noted
# OVCAR-3 ovarian = conditions: 10 µM unless noted
# HS 578T breast = conditions: 10 µM unless noted
# NCI/ADR-RES ovarian = conditions: 10 µM unless noted
# T-47D breast = conditions: 10 µM unless noted
# BT-549 breast = conditions: 10 µM unless noted
# MDA-MB-435 melanoma = conditions: 10 µM unless noted
# SW-620 colon = conditions: 10 µM unless noted
# MCF7 breast = conditions: 10 µM unless noted
# HCT-116 colon = conditions: 10 µM unless noted
# HCC-2998 colon = conditions: 10 µM unless noted
# KM12 colon = conditions: 10 µM unless noted
# OVCAR-4 ovarian = conditions: 10 µM
SMILES,growth (SR leukemia),growth (RPMI-8226 leukemia),growth (OVCAR-8 ovarian),growth (OVCAR-5 ovarian),growth (SK-OV-3 ovarian),growth (IGROV1 ovarian),growth (OVCAR-3 ovarian),growth (HS 578T breast),growth (NCI/ADR-RES ovarian),growth (T-47D breast),growth (BT-549 breast),growth (MDA-MB-435 melanoma),growth (SW-620 colon),growth (MCF7 breast),growth (HCT-116 colon),growth (HCC-2998 colon),growth (KM12 colon),growth (OVCAR-4 ovarian) [%]
COc1ncc(-c2ccc3nc(N)n(-c4ccccc4C(F)(F)F)c(=O)c3c2)cc1S(=O)(=O)Nc1ccc(F)cc1F,39%,2.65% (active),50.1%,14.7%,72.1%,8.17% (active),6.35% (active),42.3%,25.4%,30.3%,49.1%,31.2%,34.2%,43.7%,32.5%,39.7%,21.1%,
CC(C)=CCC[C@](C)(O)[C@H]1CC[C@]2(C)[C@@H]1CC[C@@H]1[C@@]3(C)CC/C(=N/O)C(C)(C)[C@@H]3CC[C@]12C,12.5% [100 µM],-2.67% [100 µM] (active),-69.7% [100 µM] (active),2.17% [100 µM] (active),12.4% [100 µM],-66.5% [100 µM] (active),-42.3% [100 µM] (active),-13% [100 µM] (active),-10.9% [100 µM] (active),7.5% [100 µM] (active),1.19% [100 µM] (active),5.38% [100 µM] (active),-48% [100 µM] (active),10% [100 µM],-9.52% [100 µM] (active),10.9% [100 µM],15.8% [100 µM],
CC1(C)C(=O)/C(=C\c2ccco2)C[C@]2(C)[C@H]3CC=C4[C@@H]5C[C@](C)(C(=O)O)CC[C@]5(C)CC[C@@]4(C)[C@]3(C)CC[C@@H]12,46.8% [100 µM],0.425% [100 µM] (active),-46.1% [100 µM] (active),-46.2% [100 µM] (active),-77.2% [100 µM] (active),-61.9% [100 µM] (active),-60.1% [100 µM] (active),-16.2% [100 µM] (active),-49.5% [100 µM] (active),-8.17% [100 µM] (active),-62.6% [100 µM] (active),-75.1% [100 µM] (active),-63.6% [100 µM] (active),-43.1% [100 µM] (active),-67% [100 µM] (active),-90.1% [100 µM] (active),-77.5% [100 µM] (active),
CC(=O)OC[C@]12CC[C@@H](C(=O)CBr)[C@@H]1[C@H]1CC[C@@H]3[C@@]4(C)CCCNC(C)(C)[C@@H]4CC[C@@]3(C)[C@]1(C)CC2,14.7% [100 µM],-36.1% [100 µM] (active),-26.1% [100 µM] (active),-74.4% [100 µM] (active),-86.8% [100 µM] (active),-61.3% [100 µM] (active),-85.3% [100 µM] (active),-22.7% [100 µM] (active),-38.8% [100 µM] (active),-69.9% [100 µM] (active),-62% [100 µM] (active),-87.9% [100 µM] (active),-58% [100 µM] (active),-54.3% [100 µM] (active),-71.2% [100 µM] (active),-83.3% [100 µM] (active),-78.2% [100 µM] (active),
COc1cc(/C=C/C(=O)/C=C/c2ccc(-n3ccnc3)cc2)ccc1O,25.1%,-5.38% (active),29.2%,100%,91.5%,-28.4% (active),34.4%,86%,99%,58%,102%,-9.19% (active),8.7% (active),6.22% (active),97.5%,42.7%,-42.4% (active),
COc1cc(/C=C/C(=O)/C=C/c2ccc(-n3ccnc3C)cc2)ccc1O,17.8%,-23.5% (active),34.9%,101%,86.1%,-37.5% (active),23.7%,68.6%,102%,54.5%,95.5%,-3.29% (active),2.17% (active),4.86% (active),90.6%,-47.3% (active),-49.7% (active),
CCC(Br)(CC)C(=O)c1ccc(OCC(=O)O)c(Cl)c1Cl,120%,121%,97.4%,106%,,,116%,,99.1%,112%,79.1%,101%,112%,92.8%,102%,91.5%,103%,97.4
C=C(C)[C@@H]1CC[C@]2(C(=O)NCCNCCNCCN)CC[C@]3(C)[C@H](CC[C@@H]4[C@@]5(C)CC[C@H](O)C(C)(C)[C@@H]5CC[C@]43C)[C@@H]12,-4.72% [100 µM] (active),-8.15% [100 µM] (active),-12.9% [100 µM] (active),-83.4% [100 µM] (active),-14.2% [100 µM] (active),-81.4% [100 µM] (active),-66% [100 µM] (active),-23.3% [100 µM] (active),-13.1% [100 µM] (active),-32.6% [100 µM] (active),-51.9% [100 µM] (active),-89.2% [100 µM] (active),-86.7% [100 µM] (active),-60.5% [100 µM] (active),-26.5% [100 µM] (active),-90.4% [100 µM] (active),-52.2% [100 µM] (active),
CCN(CCNc1ccc(C)c2sc3cc(Cl)ccc3c(=O)c12)CC(C)O (stereo unspecified),12.3%,-23.2% (active),58.3%,79.9%,,,60.6%,,74.8%,31.7%,110%,6% (active),11.9%,36.7%,9.99% (active),5.33% (active),39.2%,77
C=C(C)[C@@H]1CC[C@]2(C(N)=O)CC[C@]3(C)[C@H](CC[C@@H]4[C@@]5(C)C/C(=C/c6cccnc6)C(=O)C(C)(C)[C@@H]5CC[C@]43C)[C@@H]12,10.7% [100 µM],6.37% [100 µM] (active),20.3% [100 µM],-6.45% [100 µM] (active),12.9% [100 µM],14.9% [100 µM],12.5% [100 µM],25.5% [100 µM],14.7% [100 µM],1.22% [100 µM] (active),14.1% [100 µM],0.0948% [100 µM] (active),3.53% [100 µM] (active),10.8% [100 µM],5.4% [100 µM] (active),-15.9% [100 µM] (active),-3.05% [100 µM] (active),
C=C(C)[C@@H]1CC[C@]2(C(=O)O)CC[C@]3(C)[C@H](CC[C@@H]4[C@@]5(C)C/C(=C/c6ccco6)C(=O)C(C)(C)[C@@H]5CC[C@]43C)[C@@H]12,31.9% [100 µM],2.97% [100 µM] (active),-17.6% [100 µM] (active),-44.4% [100 µM] (active),-54.2% [100 µM] (active),-63.2% [100 µM] (active),-59.1% [100 µM] (active),-1.95% [100 µM] (active),-43.8% [100 µM] (active),-8.1% [100 µM] (active),-67.8% [100 µM] (active),-75.9% [100 µM] (active),-34.7% [100 µM] (active),-53.2% [100 µM] (active),-74.7% [100 µM] (active),-78.1% [100 µM] (active),-96.3% [100 µM] (active),
O=C(N=c1n(-c2ccccc2)nc2n1CCN2C1=NCCN1C(=O)c1ccc(Cl)cc1)c1ccc(Cl)cc1,73.9%,73.2%,78.7%,88.8%,92.9%,59%,53.6%,82.7%,73.3%,50.1%,59.6%,70.5%,68.3%,46%,39.1%,85.8%,60.7%,
C[C@H]1[C@H](C)CC[C@]2(C(=O)N3CCN(C)CC3)CC[C@]3(C)C(=CC[C@@H]4[C@@]5(C)C/C(=C/c6ccco6)C(=O)C(C)(C)[C@@H]5CC[C@]43C)[C@H]12,32% [100 µM],19.5% [100 µM],25.4% [100 µM],63.5% [100 µM],59.3% [100 µM],3.24% [100 µM] (active),40.1% [100 µM],53.2% [100 µM],37.9% [100 µM],20.3% [100 µM],50.8% [100 µM],42.6% [100 µM],39.9% [100 µM],23.9% [100 µM],19% [100 µM],38.2% [100 µM],35.7% [100 µM],
O=c1cc(-c2ccccc2)oc2cc(OCc3cn(Cc4ccc(F)cc4)nn3)cc(O)c12,96.8% [100 µM],93.7% [100 µM],20.4% [100 µM],83.7% [100 µM],20.6% [100 µM],31.2% [100 µM],61.7% [100 µM],9.08% [100 µM] (active),43.2% [100 µM],44.2% [100 µM],16.3% [100 µM],98.2% [100 µM],102% [100 µM],65.7% [100 µM],48.5% [100 µM],100% [100 µM],99.4% [100 µM],
COC(=O)[C@]12CCC(C)(C)C[C@H]1C1=CC[C@@H]3[C@@]4(C)C/C(=C/c5cccnc5)C(=O)C(C)(C)[C@@H]4CC[C@@]3(C)[C@]1(C)CC2,47.7% [100 µM],-38.4% [100 µM] (active),0.407% [100 µM] (active),-19.5% [100 µM] (active),7.52% [100 µM] (active),-34.2% [100 µM] (active),-1.73% [100 µM] (active),-18.5% [100 µM] (active),-40.5% [100 µM] (active),-12% [100 µM] (active),-45.7% [100 µM] (active),-51.1% [100 µM] (active),-43.4% [100 µM] (active),-65.1% [100 µM] (active),-29.4% [100 µM] (active),-72.8% [100 µM] (active),-48.6% [100 µM] (active),

# Reference: PubChem BioAssay (NCI)
